The text below walks through data of PubChem BioAssay (NCI).

Compounds without any hit were thinned out: in the full panel of roughly 83,000, 20% have a hit.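 Cell lines were cultured in 96-well plates, exposed to a single compound concentration, and assessed for percent growth 48 hours later.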 Values without a mark were called inactive. Active and inactive are the calls of the source. How the source made its calls: active means growth percent below 10; inactive means the rest.

Test systems include SR leukemia; RPMI-8226 leukemia; OVCAR-8 ovarian; OVCAR-5 ovarian; OVCAR-4 ovarian; SK-OV-3 ovarian; IGROV1 ovarian; OVCAR-3 ovarian; NCI/ADR-RES ovarian; T-47D breast; BT-549 breast; MDA-MB-435 melanoma; SW-620 colon; MCF7 breast; HCT-116 colon; HCC-2998 colon; KM12 colon; MDA-MB-468 breast.
What all share (assay): NCI-60 one-dose screen, 48 h (100 = growth as untreated, 0 = no growth, -100 = all killed)
What all share (settings): 10 µM unless noted

Consider `CC1(C)CC[C@]2(C(=O)O)CC[C@]3(C)C(=CCC4[C@@]5(C)C[C@@H](O)[C@@H]6OC(c7ccccc7Br)OC[C@@]6(C)C5CC[C@]43C)C2C1` (stereo not given in full), for which the growth is 12.5% with SR leukemia; 8.21% (active) in the experiment on RPMI-8226 leukemia; 14.7% in the experiment on OVCAR-8 ovarian; 36% with OVCAR-5 ovarian; 33.1% with OVCAR-4 ovarian; 40.2% with SK-OV-3 ovarian. Also, the growth was 35% with IGROV1 ovarian; 9.3% (active) in the experiment with OVCAR-3 ovarian; 11.5% with NCI/ADR-RES ovarian; 20.4% in the experiment with T-47D breast; 13.5% in the experiment with BT-549 breast; 28% with MDA-MB-435 melanoma. Moreover, the growth in the experiment with SW-620 colon is 19.5%; in the experiment on MCF7 breast, 7.28% (active); in the experiment with HCT-116 colon it was 6.88% (active); with HCC-2998 colon, 18.8%; with KM12 colon it was 16.9%; in the experiment on MDA-MB-468 breast it was 18.4%.
As for `CCOC(=O)/C=C/c1cccc2c1C(=O)NC(C)(c1cc3cc(Br)ccc3oc1=O)N2` (stereo not given), the growth is 27.7% in the experiment on SR leukemia; 32% in the experiment on RPMI-8226 leukemia; 37.8% in the experiment with OVCAR-8 ovarian; 76.4% in the experiment on OVCAR-5 ovarian; 40.2% with OVCAR-4 ovarian; 38.6% in the experiment with SK-OV-3 ovarian. The growth with IGROV1 ovarian was 18.2%; in the experiment on OVCAR-3 ovarian it was 48.4%; in the experiment on NCI/ADR-RES ovarian, 42.2%; in the experiment with T-47D breast it was 18.2%; with BT-549 breast, -66.3% (active); with MDA-MB-435 melanoma, 54.7%. Moreover, the growth in the experiment on SW-620 colon was 61.2%; with MCF7 breast, 35.3%; with HCT-116 colon, 32.2%; with HCC-2998 colon, 68.8%; in the experiment with KM12 colon, 41.1%; with MDA-MB-468 breast it was 32.3%.
Take `CSc1ccccc1NC(=O)c1ccc2nn(/C(C#N)=C/c3ccccn3)nc2c1`: the growth was 1.1% (active) in the experiment with SR leukemia; -41.9% (active) with RPMI-8226 leukemia; -3.76% (active) in the experiment on OVCAR-8 ovarian; -86.8% (active) in the experiment on OVCAR-5 ovarian; -55.6% (active) in the experiment on OVCAR-4 ovarian; 42.9% in the experiment on SK-OV-3 ovarian. In addition, the growth with IGROV1 ovarian is -67.9% (active); in the experiment on OVCAR-3 ovarian, -87.8% (active); in the experiment with NCI/ADR-RES ovarian it was 2.48% (active); in the experiment with T-47D breast, -78.4% (active); in the experiment with BT-549 breast it was -98.4% (active); in the experiment on MDA-MB-435 melanoma, -18.2% (active). Further, the growth with MCF7 breast was -82.4% (active); in the experiment with HCT-116 colon, -97.4% (active); in the experiment with HCC-2998 colon it was -94.5% (active); in the experiment with KM12 colon, -44.9% (active); with MDA-MB-468 breast it was -84.2% (active).
For `CC1=C(C(=O)OCc2ccccc2)C(c2ccc(-n3cncn3)cc2)n2c(nc3ccccc32)N1` (stereo not given), the growth in the experiment on SR leukemia is 18%; in the experiment with RPMI-8226 leukemia, 35.4%; in the experiment with OVCAR-8 ovarian it was 86.6%; with OVCAR-5 ovarian it was 79.3%; with OVCAR-4 ovarian, 83.2%; with SK-OV-3 ovarian, 73.8%. Moreover, the growth was 62.2% in the experiment with IGROV1 ovarian; 24.2% in the experiment on OVCAR-3 ovarian; 41.5% with NCI/ADR-RES ovarian; 65.1% with T-47D breast; 52.9% in the experiment with BT-549 breast; -12.5% (active) in the experiment with MDA-MB-435 melanoma. Moreover, the growth in the experiment with MCF7 breast is 13.1%; with HCT-116 colon, 41.3%; in the experiment with HCC-2998 colon it was 75.4%; in the experiment with KM12 colon, 39.5%; in the experiment on MDA-MB-468 breast, -18.8% (active).
As for `CCN(CC)C(=O)N/C(N)=N/c1nc2ccccc2s1`, the growth was 32% in the experiment on SR leukemia; 31.5% with RPMI-8226 leukemia; 55.5% with OVCAR-8 ovarian; 72.4% in the experiment with OVCAR-5 ovarian; 22.2% in the experiment with OVCAR-4 ovarian; 71.9% in the experiment on SK-OV-3 ovarian. Also, the growth is 72.1% in the experiment with IGROV1 ovarian; 68.2% in the experiment with OVCAR-3 ovarian; 23.3% in the experiment with NCI/ADR-RES ovarian; 12.6% with T-47D breast; 16.5% in the experiment on BT-549 breast; 37.5% with MDA-MB-435 melanoma. In addition, the growth was 37.6% in the experiment with MCF7 breast; 43.4% in the experiment with HCT-116 colon; 88.2% in the experiment with HCC-2998 colon; 73.9% in the experiment on KM12 colon; 5.79% (active) in the experiment with MDA-MB-468 breast.
Regarding `Cn1cc(-c2nnc(N)nc2-c2c[nH]c3ccc(F)cc23)c2cccnc21`, the growth in the experiment on SR leukemia is 25.5%; in the experiment with RPMI-8226 leukemia it was 49.1%; in the experiment with OVCAR-8 ovarian, 49.3%; in the experiment on OVCAR-5 ovarian, 83.3%; with OVCAR-4 ovarian it was 77.6%; with SK-OV-3 ovarian, 65.8%. The growth with IGROV1 ovarian is 40.7%; in the experiment with OVCAR-3 ovarian it was 25.3%; in the experiment on NCI/ADR-RES ovarian it was 72.9%; in the experiment on T-47D breast it was 40.7%; in the experiment with BT-549 breast it was 34%; in the experiment with MDA-MB-435 melanoma it was -21.8% (active). The growth in the experiment on SW-620 colon was 19.3%; in the experiment on MCF7 breast, 23.6%; in the experiment on HCT-116 colon, 15.1%; in the experiment on HCC-2998 colon, 65.8%; with KM12 colon it was 22.3%; with MDA-MB-468 breast, 39.1%.
Regarding `Nc1cc2ccccc2c(=O)n1NC(=O)c1ccc(I)cc1`, the growth was 88.3% in the experiment on SR leukemia; 98% with RPMI-8226 leukemia; 101% with OVCAR-8 ovarian; 98.1% with OVCAR-5 ovarian; 100% with OVCAR-4 ovarian; 91.9% in the experiment with SK-OV-3 ovarian. In addition, the growth in the experiment with IGROV1 ovarian is 106%; in the experiment on OVCAR-3 ovarian, 104%; in the experiment on NCI/ADR-RES ovarian it was 101%; with T-47D breast it was 101%; in the experiment with BT-549 breast, 108%; in the experiment with MDA-MB-435 melanoma, 100%. In addition, the growth with MCF7 breast was 93.2%; in the experiment on HCT-116 colon, 98%; with HCC-2998 colon, 114%; in the experiment with KM12 colon it was 103%; in the experiment with MDA-MB-468 breast, 98.9%.
Regarding `COc1ccc2[nH]cc(-c3cc(N)n4nc(-c5cn(C)c6ccccc56)cc4n3)c2c1`, the growth was 9.5% (active) with SR leukemia; -18% (active) in the experiment on RPMI-8226 leukemia; -95.6% (active) in the experiment with OVCAR-8 ovarian; -85.9% (active) in the experiment on OVCAR-5 ovarian; -58.3% (active) in the experiment on OVCAR-4 ovarian; -84% (active) in the experiment with SK-OV-3 ovarian. The growth in the experiment on IGROV1 ovarian is -64.2% (active); in the experiment with OVCAR-3 ovarian, -43% (active); in the experiment with NCI/ADR-RES ovarian, -45.3% (active); with T-47D breast, -73.3% (active); in the experiment on BT-549 breast it was -75.2% (active); with MDA-MB-435 melanoma it was -81% (active). Also, the growth is -46.1% (active) in the experiment on SW-620 colon; -82.2% (active) in the experiment on MCF7 breast; -85.9% (active) with HCT-116 colon; -81.3% (active) in the experiment on HCC-2998 colon; -69.9% (active) in the experiment on KM12 colon; -80.1% (active) in the experiment on MDA-MB-468 breast.
